About 4,300 (8.3%) of roughly 52,000 compounds were called active. Rule as the data show it: active = survival mostly below about 52% (no sharp cut-off); inactive = mostly above about 56%. Only a selection was taken, and actives are over-represented in it overall.

For the assay, the system named is DeltatarO mutant. As to the kind of experiment: S. aureus survival, RN4220 and DeltatarO strains – OD600, teichoic acid synthesis inhibitors, primary screen (AID 463173). To be noted: S. aureus RN4220 wild type/DeltatarO growth, OD600, 18 h, active compounds read low, screened at 18.75 µg/mL (by protocol).
For `CCCCn1c(=N)n(CCOc2ccccc2OC)c2ccccc21`, the survival is 56% (inactive).

As to `COc1cc(OC)cc(C(=O)Nc2cc(-c3nc4cc(Cl)ccc4o3)ccc2Cl)c1`, the survival was 71% (inactive). Turning to `CNC(=O)Cn1nc(-c2ccc(Cl)cc2)c2ccccc2c1=O`, the survival is 52% (inactive).

For the compound `CCOc1ccc2nc(N3CCCC(C(=O)NCCc4ccc(Cl)cc4)C3)sc2c1` (stereo not given), the survival is 48% (active).

As for `Cc1ccc(-n2c(=O)[nH]c3sc4c(c3c2=O)CCCC4)cc1`, the survival is 133% (inactive). Then `COc1ccc(C)cc1NS(=O)(=O)c1ccc2c3c(cccc13)C(=O)N2`, with 58% (inactive); and `Cc1nc2nc(NCc3ccc(Br)cc3)[nH]n2c(=O)c1Cc1ccccc1`, with 39% (active). Then `CCOc1ccc(-n2nc(CO)c(C(=O)NCCCc3ccccc3)n2)cc1`, with 89% (inactive); and `CN(Cc1ccccc1)C1CCNCC1`, with 90% (inactive); and `CC(C)n1c(=O)c2oc3ccccc3c2n(CC(=O)Nc2ccccc2Cl)c1=O`, with 60% (inactive). Then `Cc1ccc(Nc2cc(C)c(C#N)c3nc4ccccc4n23)c(C)c1`, with 38% (active).

For `O=C(CCCCn1c(=O)c2ccccc2n(CC(=O)Nc2ccc(F)cc2F)c1=O)NCCc1ccccc1`, the survival was 92% (inactive).

Consider `O=C(NCc1ccccc1Cl)c1cnc2sc(N3CCCCC3)nn2c1=O`, for which the survival was 76% (inactive). Then `O=C(Nc1ccccc1)c1cc2c(-c3ccccc3)nn(-c3ccccc3)c2s1`, with 44% (active); and `CC(=O)c1ccc(NC(=O)Nc2ccc3snnc3c2)cc1`, with 50% (inactive); and `Cc1ccc(-c2noc(CNC(=O)COc3cc(C)c(Br)c(C)c3)n2)cc1`, with 80% (inactive). Then `Cc1ccc(SCc2nc(-c3ccc(C(=O)NCCc4ccc(Cl)cc4)cc3)oc2C)cc1`, with -2% (active); and `COc1cccc(-c2ccc3c(N)c(C(=O)Nc4ccc(C)c(F)c4)sc3n2)c1`, with 95% (inactive); and `CCc1ccc2oc(C(=O)NCC(c3ccc(OC)cc3)N3CCCCC3)c(C)c2c1` (stereo not given), with 81% (inactive). Then `COc1ccccc1CNC(=O)CCC1N=C2c3ccccc3N=C(SCC(=O)Nc3ccc(F)cc3)N2C1=O` (stereo not given), with 84% (inactive). With `CCc1ccc(CNC(=O)c2ccc(Cn3c(=O)c4cccn4c4cccnc43)cc2)cc1`, the survival is 67% (inactive). On to `CCOc1ccc(CCNC(=O)c2cc3c(-c4ccccc4F)nn(C)c3s2)cc1OCC`, for which the survival was 67% (inactive). To `CN(C)S(=O)(=O)N(CC(=O)NCCSc1ccc(Cl)cc1)c1ccccc1` belongs 50% (inactive); to `Cc1ccc(OC(=O)c2cc(-c3ccc4c(c3)OCCO4)on2)cc1C`, -2% (active); to `CCOc1ccc(C2CC(=O)Nc3nc(SCc4ccccc4C)[nH]c(=O)c32)cc1OC` (stereo not given), 103% (inactive). `CC1CCN(S(=O)(=O)c2csc(C(N)=O)c2)CC1`: the survival is 85% (inactive). Take `CC(NC1=NCCN1)C(=O)O` (stereo not given): the survival is 97% (inactive).

For `Cc1cc(C)cc(NC(=O)Cc2csc(COc3cccc(C)c3)n2)c1`, the survival was 90% (inactive). To `Cc1ccc(-c2c(C(=O)NCCc3ccc(Cl)cc3)oc(=O)c3ccccc23)cc1` belongs 51% (inactive); to `CCOc1ccc(CCNC(=O)c2ccc3c(c2)sc2nc(-c4ccc(F)cc4)cn23)cc1OCC`, 42% (active); to `COc1ccc2c(C)c(CCC(=O)NCCc3ccccc3OC)c(=O)oc2c1`, 77% (inactive).

On to `Nc1nc(N)nc(COc2ccccc2)n1`, for which the survival was 102% (inactive).

For `Cc1nnc(SCC(=O)O)n1N`, the survival was 114% (inactive). For `COc1ccc(C(=O)NCCSc2c[nH]c3ccccc23)cc1OC`, the survival is 76% (inactive).

For the compound `Cc1ccc(Cn2c(CO)cnc2SCc2ccc(F)cc2)cc1`, the survival was 109% (inactive). To `CC(=O)c1cc2c(cc1N/C(=N/S(=O)(=O)c1ccc(C)cc1)c1ccc(F)cc1)OCO2` belongs 83% (inactive); to `Cc1ccc(C2CCN(C(=O)Nc3ccc(Cl)cc3)C2)cc1` (stereo not given), 81% (inactive); to `Clc1ccccc1CN1CCN(Cc2ccco2)CC1`, 86% (inactive). To `FC(F)(F)COc1nc(OCC(F)(F)F)nc(N(c2ccccc2)c2ccccc2)n1` belongs 71% (inactive); to `COc1ccc2nc(NC(=O)c3cc(=O)c4ccccc4o3)sc2c1`, 50% (inactive); to `CCOC(=O)c1cc2c(=O)n3ccccc3nc2n(Cc2ccco2)c1=NC(=O)c1ccc(F)cc1`, 43% (active).

As to `CCOc1ccc(C(=O)C(CC(CN2CCOCC2)C(=O)c2ccc(OCC)cc2)CN2CCOCC2)cc1` (stereo not given), the survival is 104% (inactive). To `COC(=O)C1=C(C)NC2=C(C(=O)c3ccccc32)C1c1ccc(O)c(OC)c1` (stereo not given) belongs 85% (inactive). Then `O=C(O)c1cc(NC2(c3ccccc3)C(=O)c3ccccc3C2=O)ccc1Cl`, with 87% (inactive); and `CCOc1cc(C(=O)Nc2ccc3oc(-c4ccc(CC)cc4)nc3c2)cc(OCC)c1OCC`, with 41% (active). For the compound `Cc1oc(-c2ccccc2F)nc1CS(=O)(=O)CC(=O)N1CCN(c2ccc(Cl)cc2)CC1`, the survival was 43% (active). To `Cc1cc(C)cc(N(CC(=O)Nc2c(C)cc(C)cc2C)S(=O)(=O)c2c(C)nn(C)c2C)c1` belongs -5% (active).

With `COc1ccc(NCc2nc3ccccc3n2CCOc2ccccc2C)cc1`, the survival is 32% (active). Then `O=C(OCc1ccccc1F)c1ccc(-c2nnn(Cc3ccccc3)n2)cc1`, with 122% (inactive); and `COc1cccc(CN2C(=O)c3ccccc3Sc3ccc(C(=O)NCc4ccccc4)cc32)c1`, with 80% (inactive).

Regarding `COc1ccc(CNC(=O)c2cc3c(-c4ccccc4F)nn(C)c3s2)c(OC)c1`, the survival was 101% (inactive). Then `COc1ccc(-n2c(SCCC(C)C)nc3sc4c(c3c2=O)CC(C(C)C)OC4)cc1` (stereo not given), with 30% (active); and `Cc1ccc(CSCC(=O)N2CCN(c3ccc(F)cc3)CC2)cc1`, with 70% (inactive). As to `Cc1c(Cl)cccc1Nc1nc(N)nc(CSc2nc3ccccc3s2)n1`, the survival is 24% (active). Then `CN(C(=O)CSc1nc2ccc(NC(=O)c3cccc(F)c3)cc2s1)c1ccccc1`, with 69% (inactive); and `CCc1ccc(NC(=O)CC2C(=O)N(c3ccc(OC)cc3)C(=O)N2Cc2ccc(OC)cc2)cc1` (stereo not given), with 100% (inactive); and `CCOc1ccc(NC(=O)c2ccc3c(c2)CCN3S(=O)(=O)CC)cc1`, with 48% (inactive). Then `COc1ccc(OCC2CNC(=O)O2)cc1` (stereo not given), with 61% (inactive); and `COCCN(C(=O)c1ccccc1)c1nnc(-c2ccncc2)s1`, with 94% (inactive); and `CSc1cccc(NC(=O)Cn2ncn3c(cc4ccccc43)c2=O)c1`, with 65% (inactive). `CCn1c(=O)c2sccc2n2c(CCC(=O)Nc3ccc(OC)c(Cl)c3)nnc12`: the survival is 89% (inactive). To `Cc1cc(OC(C)C(=O)N(Cc2ccco2)Cc2ccccc2F)cc(C)c1Cl` (stereo not given) belongs 81% (inactive). To `Cc1ccc(NC(=O)C2CCCN2S(=O)(=O)c2ccc3c(c2)n(C)c(=O)c(=O)n3C)cc1` (stereo not given) belongs 87% (inactive); to `Cc1c(Cl)cccc1NS(=O)(=O)c1ccc2[nH]cc(C(=O)NC3CCCC3)c(=O)c2c1`, 7% (active).

With `O=C(CSc1nnc(-c2ccccc2Cl)o1)N1CCCc2ccccc21`, the survival was 35% (active). Then `Cc1nnc2c(Nc3ccccc3I)nc3nonc3n12`, with 77% (inactive).

As for `O=C1N(c2ccccc2)C(=O)N(c2ccccc2)C2c3ccccc3C=CN12` (stereo not given), the survival was 100% (inactive). To `N#Cc1ccccc1Cn1c(=O)n(-c2ccc(F)c(Cl)c2)c(=O)c2sccc21` belongs 112% (inactive); to `CCCCN(C)CCNC(=O)c1c2c(nc3ccccc13)C(=O)N(C1CCCCC1)C2`, 102% (inactive). Then `CC(=O)c1ccc(S(=O)(=O)N2CCn3cccc3C2c2ccccc2F)cc1` (stereo not given), with 82% (inactive); and `CN(C)S(=O)(=O)c1ccc(S(=O)(=O)N(CC(=O)Nc2ccccc2)C2CC2)cc1`, with 94% (inactive). Turning to `Cc1nn(-c2ccccc2)c(OC(=O)C(C)(C)C)c1Sc1ccccc1`, the survival was 62% (inactive). Then `CCOc1ccccc1NC(=O)C1CCN(S(=O)(=O)c2cccs2)CC1`, with 58% (inactive); and `Cc1ccc(NC(=O)C2CC(=O)N(c3ccc(OC(C)C)cc3)C2)cc1` (stereo not given), with 82% (inactive). In the case of `Cc1ccccc1N(C)C(=O)c1noc2c1COc1ccccc1-2`, the survival is 72% (inactive).

Take `O=C(Cc1ccc(Cl)cc1)Nc1ccc2oc(-c3ccccc3F)nc2c1`: the survival was 118% (inactive). To `COc1cccc(C(=O)Nc2nc(-c3nnn(-c4ccccc4C(F)(F)F)c3C)ns2)c1` belongs 87% (inactive); to `N#C/C(=C/Nc1cccc2ccccc12)c1nc2ccccc2o1`, 54% (inactive); to `CCOc1ccc(C2Nc3c(C)cccc3-c3cc(C)nn32)cc1` (stereo not given), 0% (active). Then `CCc1ccc(CNC(=O)CCn2c(=O)c3cccn3c3ccc(F)cc32)cc1`, with 91% (inactive). To `O=C(NCCCN1CCN(c2ccccc2)CC1)c1ccc2nc(Cc3ccccc3)oc2c1` belongs 92% (inactive); to `CCc1ccc(-n2nc(C)c3c(C(=O)Nc4cc(OC)cc(OC)c4)cc(C)nc32)cc1`, 102% (inactive); to `Cc1nnc2c3ccccc3nc(Nc3cccc(O)c3)n12`, 101% (inactive). Turning to `COc1ccccc1-c1nnc(SCC(=O)OC(C)C)n1-c1ccccc1`, the survival is 92% (inactive). Then `Cc1nc(N2CCCC2)c2c(C(=O)Nc3cccc(Cl)c3)c(C)oc2n1`, with 20% (active).

With `COc1ccc(NC(=O)CCc2c(C)nc3cc(-c4cccc(F)c4)nn3c2C)cc1Cl`, the survival is 129% (inactive).

With `CCOc1ccc2ncc3c(-c4cccc(OC)c4)nn(-c4ccccc4)c3c2c1`, the survival is 100% (inactive). Then `COc1ccc(Cc2nc3ccccc3n2Cc2ccccc2F)cc1`, with 18% (active); and `CCc1cccc(NC(=O)Cn2nc(CC)n3c(cc4cc(C)ccc43)c2=O)c1`, with 56% (inactive). To `COc1ccc(N2C(=O)CS(=O)(=O)C23C(=O)N(Cc2c(F)cccc2Cl)c2ccccc23)cc1` (stereo not given) belongs 86% (inactive).

(Values after PubChem BioAssay AID463173 (ICCB-Longwood Screening Facility, Harvard Medical School, 2010).)
